Records with an inconclusive call do not appear. Activity calls are given as the source filed them. How the source made its calls: active means hit-call score of the fitted dose curve at least 0.9, where 1 is the maximum; inconclusive means response in the unintended direction; inactive means score below 0.9.
target: Androgen Receptor/SRC-1 Co-activator, AR (gene 367) (UniProt P10275); assay: OT_AR_ARSRC1_0960: Odyssey Thera (OT) 16-hour HEK293T Protein-Complementation Assay for Androgen Receptor/SRC-1 Co-activator (AID 2283353);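 further: actives raise the signal above DMSO so potency reflects increased AR and SRC-1 complex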
Sequence (P10275 whole entry, looked up, the tested form may be a part): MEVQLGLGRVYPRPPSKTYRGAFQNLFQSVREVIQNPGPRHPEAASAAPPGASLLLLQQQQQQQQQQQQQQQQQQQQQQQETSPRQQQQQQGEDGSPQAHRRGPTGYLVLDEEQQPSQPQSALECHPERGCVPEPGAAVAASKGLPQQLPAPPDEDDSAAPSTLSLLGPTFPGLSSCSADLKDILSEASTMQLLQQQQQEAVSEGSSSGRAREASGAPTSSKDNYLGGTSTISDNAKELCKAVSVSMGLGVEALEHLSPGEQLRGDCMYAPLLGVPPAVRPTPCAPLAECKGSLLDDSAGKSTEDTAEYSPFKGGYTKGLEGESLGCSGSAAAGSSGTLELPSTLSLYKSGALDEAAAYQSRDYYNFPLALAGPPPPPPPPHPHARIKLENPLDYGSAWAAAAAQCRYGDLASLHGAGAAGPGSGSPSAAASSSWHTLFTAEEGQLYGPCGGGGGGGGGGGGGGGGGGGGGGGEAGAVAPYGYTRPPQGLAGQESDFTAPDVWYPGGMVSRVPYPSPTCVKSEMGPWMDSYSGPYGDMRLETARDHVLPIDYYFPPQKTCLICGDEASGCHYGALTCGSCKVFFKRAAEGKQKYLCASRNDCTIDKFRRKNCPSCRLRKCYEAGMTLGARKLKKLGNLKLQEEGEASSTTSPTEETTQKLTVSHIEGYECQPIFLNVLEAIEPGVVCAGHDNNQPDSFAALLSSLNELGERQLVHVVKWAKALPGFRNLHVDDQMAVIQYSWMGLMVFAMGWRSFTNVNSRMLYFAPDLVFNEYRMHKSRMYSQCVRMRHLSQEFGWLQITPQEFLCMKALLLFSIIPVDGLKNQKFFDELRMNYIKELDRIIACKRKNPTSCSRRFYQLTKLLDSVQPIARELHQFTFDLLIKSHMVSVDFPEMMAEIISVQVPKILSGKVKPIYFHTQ
Method in brief: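 Sixteen-hour cell assay: Venus halves fused to AR and SRC-1 in HEK293T report binding. Images at 488/635 nm give an N/C ratio in the 488 nm channel over ≥400 cells, analysed as signal increase over DMSO.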

Row | Compound | outcome | AC50
1 | Cc1ccc(S(=O)(=O)Oc2ccc(N=Nc3ccc(-c4ccc(N=Nc5c(O)ccc6cc(S(=O)(=O)O)cc(S(=O)(=O)O)c56)c(C)c4)cc3C)cc2)cc1 | inactive | 
2 | CCOC(=O)[C@@H](C)Oc1ccc(Oc2nc3ccc(Cl)cc3o2)cc1 | inactive | 
3 | CCCCCCCCC=CCCCCCCCC1=NCCN1CCO |  | 15.7 µM (active)
4 | CC(=O)O[C@H]1C[C@@H]2CC[C@@]1(C)C2(C)C | inactive | 
5 | CCCCCCCCSCCO | inactive | 

target: Androgen Receptor/SRC-1 Co-activator, AR (gene 367) (UniProt P10275); assay: OT_AR_ARSRC1_0480: Odyssey Thera (OT) 8-hour HEK293T Protein-Complementation Assay for Androgen Receptor/SRC-1 Co-activator (AID 2283354);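 further: hits raise the complementation signal above DMSO so AC50 marks enhancers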
Method in brief: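 After 8 h dosing, stably expressing HEK293T cells with split-Venus AR/SRC-1 fusions were imaged (488, 635nm). The 488nm N/C ratio per image gave the endpoint, analysed in the positive direction against DMSO.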

Row | Compound | outcome | AC50
6 | Cc1ccc(S(=O)(=O)Oc2ccc(N=Nc3ccc(-c4ccc(N=Nc5c(O)ccc6cc(S(=O)(=O)O)cc(S(=O)(=O)O)c56)c(C)c4)cc3C)cc2)cc1 | inactive | 
7 | CCOC(=O)[C@@H](C)Oc1ccc(Oc2nc3ccc(Cl)cc3o2)cc1 | inactive | 
8 | CCCCCCCCC=CCCCCCCCC1=NCCN1CCO |  | 23.3 µM (active)
9 | CCCCCCCCSCCO | inactive | 
10 | CC(C=O)Cc1ccc(C(C)(C)C)cc1 (stereo not drawn) | inactive | 

target: Estrogen receptor beta (Homo sapiens) (UniProt Q92731); assay: OT_ER_ERbERb_0480: Odyssey Thera (OT) 8-hour HEK293T Protein-Complementation Assay for Estrogen Receptor-beta/-beta Homodimer (AID 2283357);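 further: active means signal gain over DMSO baseline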
Sequence (Q92731 whole entry, looked up, the tested form may be a part): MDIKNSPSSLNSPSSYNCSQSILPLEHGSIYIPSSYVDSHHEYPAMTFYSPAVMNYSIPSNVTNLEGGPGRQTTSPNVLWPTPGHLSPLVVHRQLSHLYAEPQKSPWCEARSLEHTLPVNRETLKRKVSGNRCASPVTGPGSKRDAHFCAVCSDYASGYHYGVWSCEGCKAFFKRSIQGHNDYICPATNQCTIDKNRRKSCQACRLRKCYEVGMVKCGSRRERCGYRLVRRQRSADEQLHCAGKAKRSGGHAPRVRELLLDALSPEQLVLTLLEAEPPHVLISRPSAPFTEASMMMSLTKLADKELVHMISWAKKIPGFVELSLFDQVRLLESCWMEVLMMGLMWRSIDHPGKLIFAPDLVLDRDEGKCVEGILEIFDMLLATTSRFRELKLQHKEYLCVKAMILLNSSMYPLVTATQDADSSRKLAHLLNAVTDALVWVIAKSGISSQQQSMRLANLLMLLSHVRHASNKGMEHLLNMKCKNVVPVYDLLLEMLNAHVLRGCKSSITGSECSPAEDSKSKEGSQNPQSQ
Method in brief: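 Fluorescence gain from complemented reporter fragments on ER-beta LBD homodimer in HEK293T was quantified against DMSO controls after 8 h treatment, fixation in 4% formaldehyde and Draq5 staining.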

Row | Compound | AC50 | outcome
11 | C=C[Si]1(C)O[Si](C)(C=C)O[Si](C)(C=C)O[Si](C)(C=C)O1 (stereo not drawn) | 23.8 µM (active) | 
12 | Cc1ccc(S(=O)(=O)Oc2ccc(N=Nc3ccc(-c4ccc(N=Nc5c(O)ccc6cc(S(=O)(=O)O)cc(S(=O)(=O)O)c56)c(C)c4)cc3C)cc2)cc1 |  | inactive
13 | CN1CCOCC1 |  | inactive
14 | COc1ccc(N=Nc2cc(C)c(N=Nc3ccc(S(=O)(=O)O)cc3)cc2OC)cc1 |  | inactive
15 | c1ccc(Oc2ccccc2)cc1 |  | inactive
16 | CCC(=O)O[C@@H]1C[C@H]2CC[C@]1(C)C2(C)C |  | inactive
17 | OC[C@H]1O[C@@H]2O[C@H]3[C@H](O)[C@@H](O)[C@@H](O[C@H]4[C@H](O)[C@@H](O)[C@@H](O[C@H]5[C@H](O)[C@@H](O)[C@@H](O[C@H]6[C@H](O)[C@@H](O)[C@@H](O[C@H]7[C@H](O)[C@@H](O)[C@@H](O[C@H]8[C@H](O)[C@@H](O)[C@@H](O[C@H]9[C@H](O)[C@@H](O)[C@@H](O[C@H]1[C@H](O)[C@H]2O)O[C@@H]9CO)O[C@@H]8CO)O[C@@H]7CO)O[C@@H]6CO)O[C@@H]5CO)O[C@@H]4CO)O[C@@H]3CO |  | inactive
18 | CN(C)c1cccc(O)c1 |  | inactive
19 | O=[N+]([O-])c1ccc(O)cc1C(F)(F)F | 64.6 µM (active) | 
20 | CCOC(=O)[C@@H](C)Oc1ccc(Oc2nc3ccc(Cl)cc3o2)cc1 |  | inactive
21 | CCCCCCCCN1CCCC1=O |  | inactive
22 | COC(=O)c1ccc(C)cc1C1=NC(C)(C(C)C)C(=O)N1 (stereo not drawn) (tested in a mixture with another compound) |  | inactive
23 | CCCCCCCCC=CCCCCCCCC1=NCCN1CCO |  | inactive
24 | C=CC(C)(O)CCC=C(C)C (stereo not drawn) |  | inactive
25 | CCCCCCCCCCCCCCN(CCO)CCO |  | inactive
26 | C=Cc1ccc(C)cc1 |  | inactive
27 | CSCCC=O |  | inactive
28 | CC(=O)O[C@H]1C[C@@H]2CC[C@@]1(C)C2(C)C |  | inactive
29 | CCCCCCCCCCCC(=O)OCC(O)CO (stereo not drawn) |  | inactive
30 | CC(C=O)Cc1ccc(C(C)(C)C)cc1 (stereo not drawn) |  | inactive
31 | COS(=O)(=O)O |  | inactive

target: Retinoic acid receptor alpha (Homo sapiens) (UniProt P10276); assay: NVS_NR_hRAR_Antagonist: NovaScreen (NVS) Nuclear Receptor Binding Assay for human Retinoic Acid Alpha Receptor Antagonism (RAR) (AID 2283358)
Sequence (P10276 whole entry, looked up): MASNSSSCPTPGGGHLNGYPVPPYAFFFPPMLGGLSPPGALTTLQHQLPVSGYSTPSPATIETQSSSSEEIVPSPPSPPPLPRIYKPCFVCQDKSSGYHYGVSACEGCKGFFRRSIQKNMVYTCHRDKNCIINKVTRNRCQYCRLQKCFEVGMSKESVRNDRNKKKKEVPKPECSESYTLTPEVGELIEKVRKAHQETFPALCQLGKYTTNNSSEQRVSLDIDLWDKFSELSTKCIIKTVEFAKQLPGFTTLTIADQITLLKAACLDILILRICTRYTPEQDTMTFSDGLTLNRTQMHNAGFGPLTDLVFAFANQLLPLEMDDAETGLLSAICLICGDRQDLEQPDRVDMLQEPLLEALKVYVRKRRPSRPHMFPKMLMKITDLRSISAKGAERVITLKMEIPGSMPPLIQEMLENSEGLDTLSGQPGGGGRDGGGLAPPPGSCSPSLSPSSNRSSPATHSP
Method in brief: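 Chemicals were first tested in duplicate at 25 uM, then actives in concentration series, in a cell-free TR-FRET antagonist binding format. Measurements were taken 2 hours after dosing and loss of signal was evaluated against DMSO controls.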

Row | Compound | outcome | AC50
32 | Cc1ccc(S(=O)(=O)Oc2ccc(N=Nc3ccc(-c4ccc(N=Nc5c(O)ccc6cc(S(=O)(=O)O)cc(S(=O)(=O)O)c56)c(C)c4)cc3C)cc2)cc1 | inactive | 
33 | CCCCCCCCC=CCCCCCCCC1=NCCN1CCO |  | 25 µM (active)
34 | CCCCCCCCCCCCCCN(CCO)CCO | inactive | 

target: human Peroxisome Proliferator-activated Receptor alpha (PPARa), PPARA (gene 5465) (UniProt Q07869); assay: NVS_NR_hPPARa: NovaScreen (NVS) Nuclear Receptor Binding Assay for human Peroxisome Proliferator-activated Receptor alpha (PPARa) (AID 2283359);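 further: activity means loss of TR-FRET signal versus DMSO baseline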
Sequence (Q07869 whole entry, looked up): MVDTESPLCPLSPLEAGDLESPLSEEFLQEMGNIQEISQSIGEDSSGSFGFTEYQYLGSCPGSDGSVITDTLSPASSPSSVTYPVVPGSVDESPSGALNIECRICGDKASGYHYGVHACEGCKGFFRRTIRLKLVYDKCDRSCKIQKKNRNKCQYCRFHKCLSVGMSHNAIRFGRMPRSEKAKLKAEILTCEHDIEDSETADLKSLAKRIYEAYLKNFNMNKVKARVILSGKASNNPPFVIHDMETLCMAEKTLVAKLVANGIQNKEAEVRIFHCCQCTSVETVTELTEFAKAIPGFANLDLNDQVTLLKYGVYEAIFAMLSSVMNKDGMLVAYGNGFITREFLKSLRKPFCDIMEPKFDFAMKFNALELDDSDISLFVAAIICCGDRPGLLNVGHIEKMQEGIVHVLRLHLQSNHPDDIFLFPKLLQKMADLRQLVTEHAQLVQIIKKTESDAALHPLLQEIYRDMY
Method in brief: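 One-hour incubation, cell-free extracted protein, TR-FRET binding readout; signal loss vs DMSO scored. Screen: 25 uM duplicates, confirmatory dose series for actives.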

Row | Compound | outcome
35 | Cc1ccc(S(=O)(=O)Oc2ccc(N=Nc3ccc(-c4ccc(N=Nc5c(O)ccc6cc(S(=O)(=O)O)cc(S(=O)(=O)O)c56)c(C)c4)cc3C)cc2)cc1 | inactive
36 | OC[C@H]1O[C@@H]2O[C@H]3[C@H](O)[C@@H](O)[C@@H](O[C@H]4[C@H](O)[C@@H](O)[C@@H](O[C@H]5[C@H](O)[C@@H](O)[C@@H](O[C@H]6[C@H](O)[C@@H](O)[C@@H](O[C@H]7[C@H](O)[C@@H](O)[C@@H](O[C@H]8[C@H](O)[C@@H](O)[C@@H](O[C@H]9[C@H](O)[C@@H](O)[C@@H](O[C@H]1[C@H](O)[C@H]2O)O[C@@H]9CO)O[C@@H]8CO)O[C@@H]7CO)O[C@@H]6CO)O[C@@H]5CO)O[C@@H]4CO)O[C@@H]3CO | inactive
37 | O=[N+]([O-])c1ccc(O)cc1C(F)(F)F | inactive
38 | CCCCCC(=O)CC | inactive

Reference: PubChem BioAssay (EPA / NIEHS)
